Laboratory results from PubChem BioAssay AID1347416 (National Center for Advancing Translational Sciences (NCATS), 2020).
About 1,600 (39%) of roughly 4,100 compounds were called active. About 25% were inconclusive and are not listed. Calls come from the whole dose curve; as a rule, active = well fitted inhibition curve with a large enough effect; inconclusive = small, poorly fitted or top-dose-only effect; inactive = no such curve, though single readings can be large or run the other way. The list shows a part of the results.

Test: qHTS Validation assay for Inhibitors of Plasmodium falciparum Dd2 growth in vitro; note: nearly all actives have a fitted effect of over 70% in size
Conditions: P. falciparum Dd2 in RBCs, SYBR Green growth, 72 h; series mostly up to 28.7 µM; activity change, negative = inhibition: at the top concentration
In short: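 P. falciparum Dd2-infected red blood cells (2.5% hematocrit, 0.3% parasitemia) grown 72 h at 37 °C under 5% O2 with compounds in a titration, 29 uM to 0.5 nM final. Growth read as SYBR Green-1 fluorescence after ~16 h lysis; artesunate 300 nM as positive control.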
% is set by controls: 0 for no effect and ±100 for the full control effect; potency is the fitted concentration of half-maximal effect.

SMILES | Potency | activity change, negative = inhibition
O=C(NCC1CC1)c1cccc(OC2CN(CC3CC=CCC3)C2)c1 (stereo not given) | – | -22.2% (inactive)
Cc1ccc2[nH]c(-c3ccccc3)cc(=O)c2c1 | 4.73 µM (active) | –
CCN(CC)CCNC(=O)c1ccc(NC(=O)c2cc(-c3ccncc3)nc3ccccc23)cc1 | – | -24.5% (inactive)
COc1ccccc1CNCC(O)(c1ccc(Cl)cc1)c1ccc(Cl)cc1 | 1.5 µM (active) | –
CC(Oc1ccccc1)C(=O)Nc1nc(-c2ccccn2)cs1 (stereo not given) | 8.41 µM (active) | –
O=S(=O)(c1ccc(F)cc1)N1CCN(C(=S)NCC2CCCO2)CC1 (stereo not given) | 6.68 µM (active) | –
O=C([C@@H]1C[C@H](Oc2cccnc2)CN1C(=O)NCCc1ccccc1)N1CCOCC1 | – | 22.2% (inactive)
CCc1cccc2sc(N3CCN(C(=O)c4ccc([N+](=O)[O-])o4)CC3)nc12 | 1.06 µM (active) | –
Cc1nc([C@@H]2CN(C(=O)c3nccc4ccccc34)C[C@H]2C(N)=O)n[nH]1 | – | 5.68% (inactive)
COc1ccc(-n2nc(C3CCN([S+](=O)([O-])c4cccc(C(F)(F)F)c4)CC3)[nH]c2=O)cc1 | – | 0% (inactive)
Cc1cc(=O)n(CC(=O)Nc2ccc(C)c(F)c2)c(N2CCc3ccccc3C2)n1 | – | -8.95% (inactive)
CCCc1nc2ccc(NC(=O)c3cccs3)cc2c(=O)n1Cc1ccc(Cl)cc1 | 8.41 µM (active) | –
O=C(CCl)Nc1cccc(-c2cnc3ccccc3n2)c1 | 6.68 µM (active) | –
COc1ccc(C(=O)N[C@@H]2CN(Cc3cccc(OC)c3)CCC[C@H]2O)cc1 | 10.9 µM (active) | –
Cc1ccc(Cl)cc1N1CCN(Cc2cc3c(cc2O)CCC3)CC1 | 0.188 µM (active) | –
O=C(Cc1ccccc1O)NCc1cccnc1Oc1ccc(F)cc1F | – | -1.86% (inactive)
C=CCCC(CN1CCCC1)Oc1ccc(C(=O)N2CCCC2)cn1 (stereo not given) | 13.3 µM (active) | –
Cc1ccc(C(=O)NC2CCCN(c3cc(-c4ccccc4)[nH]n3)C2)s1 (stereo not given) | – | 1.75% (inactive)
CN(C)c1cccc(Nc2cc3c(cn2)CN(Cc2ccccc2)CCN3)c1 | 13.7 µM (active) | –
COc1ccc(CCNC(=O)Cn2c(-c3cccs3)cc3cc(F)ccc32)cc1OC | 4.73 µM (active) | –
CCc1ccc(NC(=O)N2CC(C(=O)N(C)C)C3(CCOCC3)C2)cc1 (stereo not given) | – | 2.4% (inactive)
COCCNC(=O)C1COC2(CCN(C(=O)c3ccc(Cl)cc3)CC2)N1C(=O)c1ccccc1C (stereo not given) | – | -12.4% (inactive)
CCOc1ccc(S(=O)(=O)Nc2ccc3oc4c(c3c2)CC(C)CC4)cc1 (stereo not given) | – | 27.2% (inactive)

SMILES | Potency | activity change, negative = inhibition
CC(C)c1noc(-c2cn(C3CCCN(C(=O)c4ccc(N(C)C)cc4)C3)nn2)n1 (stereo not given) | – | -13.1% (inactive)
Cc1noc(-c2ccn3c(CNC(=O)c4ccncc4)nnc3c2)n1 | – | -2.17% (inactive)
O=C1CCN(Cc2ccc(F)cc2F)CCCC(c2nc(-c3cnccn3)no2)CCN1 (stereo not given) | – | -24.9% (inactive)
O=C(Nc1ccc(Cl)cc1)Nc1nc(-c2ccccc2O)cs1 | 6.68 µM (active) | –
COc1ccc(NC(=O)CCn2ccn3nc4c(c3c2=O)CCCC4)cc1OC | – | 13.3% (inactive)
O=C(Nc1cccc(-c2nc3ccccc3[nH]2)c1)c1ccc(C(=O)Nc2cccc(-c3nc4ccccc4[nH]3)c2)cc1 | 2.66 µM (active) | –
O=C(c1ccc2c(Cl)c3c(nc2c1)CCCC3)N1CCN(c2cccc(C(F)(F)F)c2)CC1 | – | 10.1% (inactive)
O=C(NCc1nnc2ccc(-c3ccccc3)nn12)c1ccoc1 | – | 16.5% (inactive)
COc1ccc(-c2cnc([C@@H]3COCCN3Cc3ccccc3O)[nH]2)cc1 | 17.2 µM (active) | –
CCn1cc(C(=O)N2CCN(c3ccc(OC)cc3)CC2)c(=O)c2cc(S(=O)(=O)N3CCOCC3)ccc21 | – | 32.5% (inactive)
CN(C)C[C@@H]1CN(c2ccncn2)C[C@H]1NC(=O)c1cnco1 | – | 16.3% (inactive)
CC(C)CN(Cc1cc(=O)oc2cc3c(cc12)CCCC3)CC(C)C | 15 µM (active) | –
Nc1nc(N)c2c(ccc3nccc32)[nH]1 | – | 7.51% (inactive)
CCN(CC)CCNC(=O)c1ccc(NC(=O)c2cccc(S(=O)(=O)N3CCc4ccccc43)c2)cc1 | 5.31 µM (active) | –
COc1ccccc1NC(=O)CN1CCN(C2c3ccccc3-c3ccccc32)CC1 | 15 µM (active) | –
CC(=O)Nc1ccc(CN2CC(N(C)c3ccccc3C)C2)cc1 | 12.2 µM (active) | –
COc1cccc(CN2C(=O)OC3(CCN(Cc4ccccc4OC)CC3)C2(C)c2cccnc2)c1 (stereo not given) | 4.73 µM (active) | –
CN(CC1CCOCC1)C(=O)c1cccc(Cl)c1 | – | 17.8% (inactive)
Cc1cn(-c2cc(C(=O)Nc3ccc(C)c(NC(=O)C(=O)c4c[nH]c5ccccc45)c3)cc(C(F)(F)F)c2)cn1 | 2.11 µM (active) | –
Cc1ccccc1Nc1nnc(SCc2cc(=O)n3ccsc3n2)s1 | – | 4.3% (inactive)
O=C(Nc1ccc(F)c(F)c1)c1ccc(=O)n(Cc2ccc(F)cc2)c1 | – | 3.37% (inactive)
CC(C)N1C(=O)C(CC(=O)N(C)Cc2cccnc2)=C2CCCCC21 (stereo not given) | – | 0% (inactive)
